A number with no mark means an inactive call.

The test system of the test is XIP peptide (Xip251-270) binding. In words: small-molecule binders of XIP peptide, primary screen, biochemical, small-molecule microarray, fluorescence 635/667 nm, 0.1 µg/mL protein (AID 1182). As to conditions: fluorescent protein binding, 635 nm, higher = more signal, called active from +8 up or from −8 down.
For the compound `COC(=O)[C@@]1(Cc2ccc(F)cc2)[C@H]2c3cc(C(=O)N4CCCC4)n(CCSCCO)c3C[C@H]2CN1C(=O)c1ccccc1`, the composite z-score is 0.159.
Turning to `C[N+](C)(C)CCCC[C@@H]1NC(=O)[C@H]2C[C@@H](C(=O)NCCCCCN)[C@@H](c3ccc(O)cc3)N2C1=O`, the composite z-score is 0.528.
`COc1c(C)cc(-c2cc3c(c(CCc4ccccc4)n2)[Si](C(C)C)(C(C)C)O[C@H]3c2ccccc2)cc1C`: the composite z-score was -0.0596.
For `C=CCOC(=O)[C@H]1[C@@H]2C(=O)O[C@@H](c3ccccc3)[C@@H](c3ccccc3)N2[C@@H](c2ccc(OCCOC(=O)[C@H]3C[C@H]4C(=O)NCC(=O)N4[C@H]3c3ccc(O)cc3)cc2)[C@]12C(=O)Nc1ccccc12`, the composite z-score is 0.758.
Take `CCCCCCc1nc(Cc2cc(OC)c(OC)c(OC)c2)c(C)c2c1[Si](C(C)C)(C(C)C)OC2`: the composite z-score was -0.814.
As for `CC[C@H]1C2=C3C(CC[C@H]4C(OCc5ccc(F)cc5C(F)(F)F)OC[C@](C)([C@@H]34)N(C(=O)OC(C)(C)C)C2)C(COC(C)=O)C1COC(C)=O` (stereo partly drawn), the composite z-score is 0.28.
As for `COCCOC(=O)N1C(=O)[C@@]2(c3cc(C#CCC(C(=O)OC)C(=O)OC)ccc31)[C@H](C(=O)N1CCc3cc(OC)c(OC)cc3C1)[C@H]1C(=O)O[C@H](c3ccccc3)[C@H](c3ccccc3)N1[C@@H]2c1ccccc1OCCO`, the composite z-score is 0.629.
The same measure for `C=C[C@@H](CO)NS(=O)(=O)c1ccc(Br)cc1`: -0.987.
The figure for `[N-]=[N+]=NCc1ccccc1[C@H]1OC(c2ccc(OCCCO)cc2)=N[C@@]1(Cc1ccccc1N=[N+]=[N-])C(N)=O` is -0.19.
For the compound `COCCCNC(=O)[C@@]1(CCC(=O)OC(C)(C)C)N=C(c2ccc(OCCCO)cc2)O[C@H]1c1ccccc1`, the composite z-score was 0.809.
On to `C=CCOC(=O)[C@@H]1[C@H]2C(=O)O[C@H](c3ccccc3)[C@H](c3ccccc3)N2[C@H](c2ccc(OCCOC(=O)[C@@H]3C[C@@H]4C(=O)N[C@@H](CC(C)C)C(=O)N4[C@@H]3c3ccc(O)cc3)cc2)[C@@]12C(=O)Nc1ccc(I)cc12`, for which the composite z-score is 0.78.
Consider `CN1C2C=C(c3ccc(CO)cc3)C(C3C(=O)N(C(N)=O)C(=O)C32)C1C1CC1` (stereo not drawn), for which the composite z-score was -0.313.
As for `CC(C)(C)OC(=O)CC[C@@]1(C(=O)N2CCOCC2)N=C(c2ccc(OCCCO)cc2)O[C@@H]1c1ccccc1CN=[N+]=[N-]`, the composite z-score is 3.3.
Regarding `COCCOC(=O)N1C(=O)[C@@]2(c3cc(C#CCCO)ccc31)[C@H](c1ccc(O)cc1)N1[C@H](c3ccccc3)[C@H](c3ccccc3)OC(=O)[C@H]1[C@@H]2C(=O)NC[C@H](O)c1ccccc1`, the composite z-score was 0.395.
As to `COC(=O)[C@@]1(Cc2ccc(F)cc2)[C@H]2c3cc(C(=O)N4CCCC4)n(Cc4ccc(OC(F)(F)F)cc4)c3C[C@H]2CN1C(=O)c1ccccc1`, the composite z-score was 0.124.
The figure for `COc1cccc(C)c1NC(=O)O[C@H]1[C@H](OC(=O)Nc2ccccc2-c2ccccc2)[C@@H](OC(=O)Nc2ccccc2-c2ccccc2)[C@@H](OC)O[C@@H]1CO` is 1.22; for `COCCOC(=O)N1C(=O)[C@@]2(c3cc(C#CC4=CCCCC4)ccc31)[C@H](c1ccc(O)cc1)N1[C@H](c3ccccc3)[C@H](c3ccccc3)OC(=O)[C@H]1[C@@H]2C(=O)N1CCc2cc(OC)c(OC)cc2C1` it is 2.12; for `C=C(CCCC)C(=O)CC[C@@H](OC(C)=O)c1ccc(OCCO)cc1` it is 0.386.
The same measure for `CC(C)(C)OC(=O)CC[C@]1(C(=O)N2CCOCC2)COC(c2ccc(OCCCO)cc2)=N1`: -0.199; for `CC1CC/C=C\[C@H]2OC34C=CCN(CCN5CCOCC5)C(=O)[C@H]3N(C(CO)C(C)C)C(=O)[C@@H]4C2C(=O)O1` (stereo partly drawn): 0.287; for `C[C@@]1([C@@H](NS(=O)(=O)c2cccc3cccnc23)c2ccc(-c3ccccc3)cc2)C[C@H]1C1CCCCC1`: 0.648.
The figure for `COc1ccc(CCNC(=O)[C@@]2(c3ccc([N+](=O)[O-])cc3)CC(=O)N(C3CCCCC3)[C@@H]2c2ccc(CO)cc2I)cc1` is 0.548.
Regarding `CCOC(=O)C[C@H]1[C@H](OC(=O)c2ccc(-c3ccccc3)cc2)[C@@H](NC(=O)c2ccc(-c3ccccc3)cc2)c2cc(OCCCO)ccc2N1C(=O)c1ccccc1`, the composite z-score was 1.11.
